Screening results (PubChem BioAssay)
A selection: hits, their analogues and other compounds. The true share with any hit is near 5.9%.
rCAG RNA binder – r(CAG) repeat RNA binding; actives 1.3% (n = 370,000); TO-PRO-1 dye displacement fluorescence; inhibition, % at 3 µM;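 active = inhibition above the plate cutoff, the mean of all test compounds on that plate plus 3 SD, cut at about 35% in these data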;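 also: higher means more dye released from RNA so lower well fluorescence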
Rtt109 Vps75 – blocks Candida albicans Rtt109/Vps75 acetyltransferase activity | Q5AAJ8 | purified Rtt109/Vps75, ThioGlo CoA-SH fluorescence, 4 h | inhibition, % at 34.9 µM | actives 0.16% (n = 330,000);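 active = inhibition of at least 50% in every replicate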
LANA-H2A inh – blocks KSHV LANA binding to histone H2A/H2B. actives 0.6% (n = 320,000). AID 2629. cell-free LANA-H2A/H2B peptide, fluorescence polarization. Q9QR71. inhibition, % (no concentration beside the values); in the data active = inhibition mostly above about 10%, no sharp cut-off; inactive = mostly below about 6.7%
ALR H2O2 inh – blocks human ALR sulfhydryl oxidase activity; P55789; purified ALR, DTT oxidation, H2O2 HRP-luminol luminescence; inhibition, % (test concentration not listed); actives 3.8% (n = 290,000); AID 485317;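 active = mean replicate inhibition above about 79%, with every replicate also reaching it, limit read from the data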
PRMT1 FP inh – blocks human protein arginine methyltransferase 1. Q99873. recombinant PRMT1, activity-based probe fluorescence polarization. inhibition, % at 2.79 µM. actives 1.3% (n = 370,000). AID 652257;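 active = inhibition above about 21% made by adding two undisclosed values, limit read from the data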
Target sequence (Q99873 whole entry, looked up): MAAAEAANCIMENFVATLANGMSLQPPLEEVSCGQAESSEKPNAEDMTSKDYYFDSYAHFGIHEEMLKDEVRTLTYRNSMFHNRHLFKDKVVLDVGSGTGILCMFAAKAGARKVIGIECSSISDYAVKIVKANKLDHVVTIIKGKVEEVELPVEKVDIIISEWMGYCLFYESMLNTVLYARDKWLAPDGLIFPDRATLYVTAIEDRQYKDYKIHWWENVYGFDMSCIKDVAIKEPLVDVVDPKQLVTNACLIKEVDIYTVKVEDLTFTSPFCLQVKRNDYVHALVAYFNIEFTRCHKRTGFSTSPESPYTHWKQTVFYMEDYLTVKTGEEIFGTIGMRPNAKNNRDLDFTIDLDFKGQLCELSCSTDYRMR
ABHD5 PLIN5 PPI – ABHD5-PLIN5 protein interaction inhibition | Q00G26+Q8WTS1 | Split G. princeps luciferase complementation, luminescence, 4 h | inhibition, % at 4 µM | actives 0.78% (n = 360,000) | AID 602281;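 active = inhibition above the mean inhibition across every tested compound plus 3 SD, cut at about 22% in these data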
rCAG bind conf – r(CAG) RNA repeat binding, confirmation. actives 70% (n = 4,300). TO-PRO-1 dye displacement fluorescence. AID 652065. inhibition, % at 3 µM. shares compounds with rCAG RNA binder;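 active = inhibition above a per-plate cutoff, the mean inhibition of sample wells plus 3 SD, cut at about 35% in these data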;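 also: loss of TO-PRO-1 fluorescence as compound displaces dye from 1x1 AA loop RNA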
DNA CAG counter – disrupts DNA CAG TO-PRO-1 complex, flagging rCAG hits. shares compounds with rCAG RNA binder. AID 652068. d(CAG) DNA oligo TO-PRO-1 dye displacement, fluorescence. actives 94% (n = 4,300). inhibition, % at 3 µM;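 active = inhibition above its plate's cutoff, the mean test-well inhibition plus 3 SD, cut at about 4.8% in these data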;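 also: hits displace the dye from DNA and so lower well fluorescence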
Of the large screens only hits and unclear results are named; the others gave an inactive call (follow-up assays come after a bar, where shown).

O=C(O)c1cccc(S(=O)(=O)Nc2ccc(OCc3ccccc3)cc2)c1	rCAG RNA binder 41 | rCAG bind conf inactive | DNA CAG counter inactive
COC1C=COC2(C)Oc3c(C)c(O)c4c(O)c(c(CN5CCN(C)CC5)c(O)c4c3C2=O)NC(=O)C(C)=CC=CC(C)C(O)C(C)C(O)C(C)C(OC(C)=O)C1C (stereo not drawn)	rCAG RNA binder 37 (no result: LANA-H2A inh, ALR H2O2 inh) | rCAG bind conf inactive | DNA CAG counter 7.5
CN(C(=O)COC(=O)c1cc(NS(=O)(=O)c2cc([N+](=O)[O-])ccc2Cl)ccc1O)C1CCCCC1	rCAG RNA binder 56.0 | rCAG bind conf 52.8 | DNA CAG counter 16.7
CN1c2ccccc2C(C)(C)C12C=Nc1c(ccc3ccccc13)O2 (stereo not drawn)	none
COc1ccc(S(=O)(=O)N2CCCCC2)cc1NS(=O)(=O)c1cc(Cl)ccc1Cl	rCAG RNA binder 36.2 | rCAG bind conf 38.7 | DNA CAG counter 10.0
CC(=O)C1C(=O)c2c(cccc2[N+](=O)[O-])C1=Nc1ccc(S(N)(=O)=O)cc1 (stereo not drawn)	rCAG RNA binder 38 | rCAG bind conf inactive | DNA CAG counter 13
COc1ccc(Cl)cc1NC(=S)N(Cc1ccc(C(=O)O)cc1)Cc1ccc(OC)c(OC)c1	rCAG RNA binder 50.4 | rCAG bind conf 47.8 | DNA CAG counter 15.3
CC1(c2nnnn2-c2ccc3c(c2)OCCO3)CCC(=O)N1C1CC1 (stereo not drawn)	none (no result: Rtt109 Vps75, LANA-H2A inh, ALR H2O2 inh)
C[C@@H]1CN([C@H](C)CO)C(=O)c2ccccc2-c2ccccc2CO[C@@H]1CN(C)C(=O)Nc1ccccc1	none (no result: Rtt109 Vps75, LANA-H2A inh, ALR H2O2 inh, ABHD5 PLIN5 PPI)
O=C(CSc1ncnc2scc(-c3ccccc3)c12)Nc1ccc(C(=O)O)cc1	rCAG RNA binder 34.5 | rCAG bind conf 34.7 | DNA CAG counter 10.1
COc1cc(/C=C2/SC(=S)N(Cc3ccccc3)C2=O)cc(Cl)c1O	none
N#Cc1c(NC(=O)C2C3C=CC(C3)C2C(=O)O)sc2c1CCCCC2 (stereo not drawn)	none
O=C(CN(Cc1ccccc1Cl)S(=O)(=O)c1ccc(Cl)cc1)N/N=C/c1ccc(C(=O)O)cc1	rCAG RNA binder 71 | rCAG bind conf 55 | DNA CAG counter 20
CC(C)(C)c1ccc(CC(=O)N2CCC2(C)C(=O)NS(=O)(=O)c2cccc(C#N)c2)cc1 (stereo not drawn)	none (no result: Rtt109 Vps75, LANA-H2A inh, ALR H2O2 inh)
O=C(O)c1cc(N=Cc2c(O)c3ccccc3oc2=O)ccc1O	rCAG RNA binder 37.8 | rCAG bind conf inactive | DNA CAG counter inactive
COC(=O)[C@]12CCCCC=C1N(Cc1ccc(OC)cc1)C(=O)[C@@H]2CC(=O)NCc1cccs1	none (no result: Rtt109 Vps75, LANA-H2A inh, ALR H2O2 inh, ABHD5 PLIN5 PPI)
COC(=O)c1ccc(Cn2ccc3ccc(-c4ccc5ccn(C(=O)C6CCCCC6)c5c4)cc32)cc1	none (no result: Rtt109 Vps75, LANA-H2A inh, ALR H2O2 inh, ABHD5 PLIN5 PPI)
COC(=O)C1=C(C)N(C)C(=NCC2CC2)NC1c1ccccc1C(F)(F)F (stereo not drawn)	none (no result: Rtt109 Vps75, LANA-H2A inh, ALR H2O2 inh, ABHD5 PLIN5 PPI)
O=S(=O)(Nc1nc2ccccc2nc1NCC1CCCO1)c1cccc(Cl)c1 (stereo not drawn)	rCAG RNA binder 54, ALR H2O2 inh 87 | rCAG bind conf 40 | DNA CAG counter 10
COc1cccc(-c2csc(N3CCN(CC(=O)Nc4ccc5c(c4)OCO5)CC3)n2)c1	none (no result: ALR H2O2 inh)
O=C(N/N=C/c1cc(Cl)c(O)c(Cl)c1)c1cc2c(ccc3ccccc32)o1	rCAG RNA binder 86 | rCAG bind conf 78 | DNA CAG counter 40
O=C(N/N=C/c1ccccc1C(=O)O)c1cccc(S(=O)(=O)Nc2cc(Cl)ccc2Cl)c1	rCAG RNA binder 49 | rCAG bind conf inactive | DNA CAG counter 6.8
O=C(CSc1ncnc2nc[nH]c12)Nc1nnc(SCc2ccc(Cl)c(Cl)c2)s1	rCAG RNA binder 42 (no result: Rtt109 Vps75) | rCAG bind conf 61 | DNA CAG counter 24
COc1ccc(CN2C(=O)[C@@](O)(c3cccn3C)c3cc(F)ccc32)cc1	none (no result: Rtt109 Vps75, LANA-H2A inh, ALR H2O2 inh, ABHD5 PLIN5 PPI)
Oc1ccccc1C=NNC(=S)NN=Cc1ccccc1O	none (no result: LANA-H2A inh, ALR H2O2 inh)
Cc1ccc([C@H]2C(C(=O)O)=CC[C@@H](c3ccc(Cl)c(Cl)c3)N2S(=O)(=O)c2ccc(C)cc2)cc1	rCAG RNA binder 88 (no result: LANA-H2A inh, ALR H2O2 inh) | rCAG bind conf 85 | DNA CAG counter 54
